TEAD-YAP block = TEAD-YAP interaction inhibition, primary screen, TEAD-YAP interaction inhibitor project, luminescence, HEK-TIYL cells. TEAD-Gal4/YAP UAS-luciferase luminescence. inhibition, % at 9.12 µM. hit rate 1.4% among 640,000. AID 1259422, 2018; in the data active = inhibition above about 32%;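 also: 0% = median of test compound wells and 100% = reference inhibitor wells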
GPR151 ag = activators of human GPR151, primary screen, cell-based, PathHunter beta-arrestin, luminescence. G-protein coupled receptor 151 (Homo sapiens), Q8TDV0. PathHunter beta-arrestin GPR151 cells. activation, % at 11.2 µM. hit rate 1% among 650,000; in the data active = activation above about 4.9%;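 also: 0% = median of compound wells and 100% = cells with positive control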
MITF inh = MITF inhibitors, primary screen, biochemical, AlphaScreen, human; Microphthalmia-associated transcription factor (Homo sapiens), O75030; hit rate 0.91% among 650,000; AlphaScreen MITF homodimerization, bead proximity signal; inhibition, % at 2.6 µM; in the data active = inhibition above about 50%;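 also: 0% = vehicle wells with protein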
FBW7 act = FBW7 E3 ligase activators, primary screen, biochemical, AlphaScreen, human | F-box/WD repeat-containing protein 7 (Homo sapiens), Q969H0 | AlphaScreen FBW7–phospho-cyclin E peptide binding, activator screen | normalized activity (activation), % at 26.1 µM | hit rate 0.13% among 650,000 | AID 1259310, 2017; in the data active = normalized activity above about 1.9%;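 also: purified mutant Fbw7 with reduced substrate affinity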
MITF inh conf = MITF inhibitors, retest of hits, confirmation, biochemical, AlphaScreen, triplicate; shares compounds with MITF inh; AlphaScreen MITF homodimerization, biotin/His-MITF beads; inhibition, % at 2.6 µM; hit rate 16% among 4,700;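 active = inhibition above a cutoff derived from the DMSO control wells, cut at about 28% in these data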;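 also: 0% = MITF dimer wells with DMSO only; inhibitors lower the bead chemiluminescence by keeping MITF from dimerizing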
AlphaScreen DR = AlphaScreen optical interference compounds, dose response, counter-screen, biochemical, HTS; shares compounds with MITF inh; AlphaScreen optical interference counterscreen, cell-free; IC50, µM; hit rate 6% among 480; call rule not given here
AS interf ctr = AlphaScreen optical interference compounds, counter-screen for MITF inhibitor project, biochemical, triplicate; hit rate 7.6% among 4,700; AID 1259376, 2018; inhibition, % at 2.6 µM; LysRS AlphaScreen counterscreen, signal interference; shares compounds with MITF inh;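 active = inhibition above a cutoff derived from the DMSO control wells, cut at about 30% in these data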
Starred values were filed as active, the others as inactive; · = not tested or not shown. Sampled rows, rich in hits. Any-hit rate of the full collection: about 3.5%.

SMILES	TEAD-YAP block	GPR151 ag	MITF inh	FBW7 act	MITF inh conf	AS interf ctr	others
O=C(C1CCCN1S(=O)(=O)c1cccc2cccnc12)N1CCc2ccccc21 (centres undefined)	7.6	0.9	73.1*	0.0	-17.5	-4.4
Nc1ccc2nc(SCC(=O)Nc3ccccc3)sc2c1	-38.0	2.3	3.8	0.1	·	·
COc1ccc(Br)cc1CN1CCN(C(=O)c2ccccc2)CC1	8.3	0.4	43.2	-0.1	·	·
O=c1[nH]cnc2nc(-c3ccco3)c(-c3ccco3)nc12	0.3	0.2	86.9*	-1.1	60.2*	4.7	AlphaScreen DR=>7.63
c1ccc(CN2CCC(Nc3nc(Nc4ccccc4)c4[nH]cnc4n3)CC2)cc1	-0.7	-1.5	-18.8	0.0	·	·
CCc1ccc(-c2cn3cc(C)ccc3n2)cc1	-1.0	-2.1	-103.9	0.0	·	·
O=C(c1cnn(-c2ccccc2)c1-n1cccc1)N1CCN(c2ccccn2)CC1	9.1	0.2	17.3	0.2	·	·
O=C1NC(c2ccncc2)Nc2ccccc21 (centres undefined)	8.2	0.7	4.7	-0.4	·	·
CCn1c2ccccc2c2cc(CN3CCN(Cc4cc(OC)c(OC)cc4[N+](=O)[O-])CC3)ccc21	4.6	0.7	81.7*	-0.2	3.5	21.1
O=C(CNc1cccc(Cl)c1)c1ccc([N+](=O)[O-])cc1	-21.4	-2.4	-20.9	0.1	·	·
O=C(COc1ccccc1N1C(=O)c2ccccc2C1=O)c1ccc(F)cc1	-4.7	2.3	60.2*	0.1	1.7	6.2

Screening data from PubChem.
